Calls of active or inactive are those of the source. No stated cut-off is given here; in the data, active means inhibition above about 42%; inactive means the rest.

Our source for the inhibition values is PubChem BioAssay.

The target of this experiment is Nuclear receptor subfamily 5 group A member 2 (Homo sapiens) (UniProt O00482). The experiment can be described thus: NR5A2 activity suppression in reporter cells – cell-based, luminescence, confirmation (AID 651613).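 Further: HEK293T cells co-transfected with LRH-1 and StAR promoter luciferase reporter; 0% = vehicle wells and 100% = parental cells lacking receptor.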 Conditions: cell-based LRH-1 luciferase reporter, inverse agonism; at 3.6 µM; hits give high values. (Reporter assays use an easily measured gene product as a stand-in for the process of interest.)
Nuclear receptor subfamily 5 group A member 2 (Homo sapiens), sequence (O00482 whole entry, looked up): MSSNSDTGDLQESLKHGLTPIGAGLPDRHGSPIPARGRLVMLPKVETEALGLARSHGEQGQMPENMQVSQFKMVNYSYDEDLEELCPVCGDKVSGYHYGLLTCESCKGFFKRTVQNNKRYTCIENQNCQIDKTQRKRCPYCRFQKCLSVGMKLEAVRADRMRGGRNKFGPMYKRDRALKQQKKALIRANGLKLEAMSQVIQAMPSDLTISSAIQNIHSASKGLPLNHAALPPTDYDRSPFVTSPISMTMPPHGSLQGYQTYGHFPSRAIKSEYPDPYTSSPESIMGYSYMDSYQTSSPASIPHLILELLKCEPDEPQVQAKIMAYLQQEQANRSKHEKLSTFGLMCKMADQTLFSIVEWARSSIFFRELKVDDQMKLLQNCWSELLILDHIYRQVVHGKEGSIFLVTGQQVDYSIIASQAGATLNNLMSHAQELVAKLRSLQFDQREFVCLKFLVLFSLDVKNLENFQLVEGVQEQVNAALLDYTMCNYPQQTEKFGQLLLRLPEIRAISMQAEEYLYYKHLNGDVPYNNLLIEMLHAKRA
As a reminder, the inhibition is the drop in the measured response relative to a control, in per cent. Turning to `N=c1ccn(CC(=O)c2ccc(-c3ccccc3)cc2)cc1`, the inhibition was 92.8% (active).
As for `C(=NNc1ccc2ccccc2n1)c1ccccn1`, the figure is 51% (active); as for `CC(=NNC(=S)Nc1ccc(C)cc1)c1ccccn1`, 68.7% (active).
In the case of `Cc1cc(-c2nnc(SCC(=O)Nc3ccccc3C(F)(F)F)o2)c(C)n1-c1ccccc1` it was -50.2% (inactive); in that of `CCC(=O)NC(c1ccc(Cl)cc1Cl)c1ccc2cccnc2c1O` (stereo not given), 92.7% (active); in that of `CCOc1ccc(C(=O)Nc2cnn(Cc3ccc(Cl)c(Cl)c3)c2)cc1`, 62.7% (active).
In the case of `Cc1ccc(-n2c(-c3ccccc3)c[n+]3c2CCc2ccccc2-3)c(C)c1` it was 107% (active); in that of `CC1Cc2cc(-c3csc(NC(=O)Cc4cccs4)n3)ccc2N1S(C)(=O)=O` (stereo not given), 63.7% (active).
For the compound `Cc1ccc2nc(NC(=O)CSCC(=O)OCC(=O)c3ccccc3)sc2c1`, the inhibition was 52.4% (active).
As for `O=c1[nH]cnc2c1nnn2C1OC(CO)C(O)C1O` (stereo not given), the figure is 78.6% (active).
In the case of `Cc1cccc(-n2c(N)c(-c3nc4ccccc4n3C)c3nc4ccccc4nc32)c1` it was -11.5% (inactive); in that of `CN(C)c1ccc(/C=C/c2ccc3ccccc3[n+]2C)cc1`, 76.8% (active).
Take `COc1ccc(C(=O)Nc2cnn(Cc3ccc(Cl)cc3)c2)cc1OC`: the inhibition was 51.8% (active).
For `CCOC(=O)c1cc2c(=Cc3ccc(N(C)C)cc3)c3ccccc3n2[n+]1C`, the inhibition was 105% (active).
In the case of `COc1cc(C2c3cc4c(cc3C(OC3OC5COC(c6cccs6)OC5C(O)C3O)C3COC(=O)C23)OCO4)cc(OC)c1O` (stereo not given) it was 82.6% (active); in that of `CCc1nc(N)nc(N)c1-c1ccc(N(C)Cc2ccccc2)c([N+](=O)[O-])c1`, 69.6% (active); in that of `Cc1ccc(S(=O)(=O)Nc2ccccc2C(=O)Nc2nc(-c3ccc(F)cc3)cs2)cc1`, 82.7% (active).
Consider `COc1ccc(NC(=O)c2sc(=O)n(Cc3cccc(C(F)(F)F)c3)c2C)cc1OC`, for which the inhibition is 67.8% (active).
As for `CC#CC[N+](C)(C)CCCCCCCCCCCC`, the figure is 65.2% (active); as for `Cc1cccc2cc(-c3ccccc3)c(-c3ccccc3)c[n+]12`, 106% (active).
As for `CCN(CC)c1ccc(/C=C/c2ccc3ccc(OC)cc3[n+]2CC)cc1`, the figure is 96.4% (active); as for `Cc1cc(/C=C2\Sc3ccccc3N2C)cc(C)[n+]1CC1CCCO1` (stereo not given), 99.3% (active).
In the case of `CC(C)CCCCCCCCCCCCC(=O)NCC(=O)NC1C(O)C(O)C(Nc2ncnc3nc[nH]c23)OC1C(O)CO` (stereo not given) it was 110% (active); in that of `O=C1NC(=O)C(c2ccc(F)cc2)N1` (stereo not given), 8.89% (inactive).
Take `CCN(CC)c1ccc(/C=C/c2cccc[n+]2C)c(OC)c1`: the inhibition was 106% (active).
In the case of `CCc1ccc(/C=C/c2c[nH]c3ccccc23)[n+](CC)c1` it was 87.6% (active); in that of `NC(=O)c1cc([N+](=O)[O-])ccc1NCc1ccc(O)cc1`, 63.8% (active); in that of `CCN(CC)CCCNc1nc2ccccc2c2[nH]c3ccc(OC)cc3c12`, 44.4% (active).
Turning to `CC1=NN(c2nc3ccccc3[nH]2)C(=O)C1Cc1ccccc1` (stereo not given), the inhibition was 101% (active).
As for `Nc1nc(N)c2c(ccc3c2ccn3Cc2cccc([N+](=O)[O-])c2)n1`, the figure is 65.6% (active); as for `CCN1/C(=C/c2ccc3cc(C)ccc3[n+]2CC)Sc2ccccc21`, 105% (active).
In the case of `CC(C)(C)c1ccc(-c2cn(-c3ccc(Br)cc3)c3[n+]2CCCS3)cc1` it was 107% (active); in that of `COc1ccc(C2=Nn3c([n+](C)c4ccccc43)SC2)cc1`, 95.7% (active).
Take `CCOC(=O)C(C(C)=O)c1c(Br)c(O)c(O)c2c(C(=O)c3ccc(C)cc3)coc12` (stereo not given): the inhibition is 94.8% (active).
As for `N=c1c2c(n(Cc3ccc(F)cc3)c3c1CCC3)CCCC2`, the figure is 101% (active); as for `Cc1nc(N)nc(N)c1/C=C/C(C)(C)c1ccc(Cl)cc1`, 62.7% (active).
As for `COCCn1c(C)cc(C(=O)COC(=O)c2ccccc2Br)c1C`, the figure is -4.05% (inactive); as for `CC(=O)c1cccc(N=c2scc(-c3ccc(S(=O)(=O)N4CCOCC4)cc3)n2CCO)c1`, 63.3% (active); as for `CC(=NNC(=S)N1CC2CCC(CC2)C1)c1ccccn1`, 98.3% (active).
As for `O=C(N/N=C/c1ccc[nH]1)c1ccc(COc2cccc3cccnc23)cc1`, the figure is 109% (active).
